The target in experiment [1] is Cytochrome P450 3A4 (Homo sapiens) (UniProt P08684). In words: qHTS Assay for Inhibitors and Substrates of Cytochrome P450 3A4 (AID 884). Further: potency means the concentration at half of the fitted maximal effect; nearly all actives have a fitted effect of over 50% in size. In a few lines:
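Luminescent readout of luciferin produced by CYP3A4 (20 nM) dealkylation of Luciferin-PPXE, 25 uM (its KM). NADPH-driven reaction ran 60 min at RT after 10 min compound preincubation; data scaled to 57 uM ketoconazole as 100% inhibition.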

Experiment [2] has the same target. Description: qHTS Assay for Activators of Cytochrome P450 3A4 (AID 885). Further: nearly all actives have a fitted effect of over 65% in size. In a few lines: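 Using 20nM recombinant human CYP3A4 in potassium phosphate (200mM), substrate Luciferin-PPXE at 25uM, luminescent luciferin detection followed a 60-min RT NADPH reaction; data scaled to 57 uM ketoconazole.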
Experiment [3] concerns the target Atrial natriuretic peptide receptor 1 (Homo sapiens) (UniProt P16066). In words: Natriuretic polypeptide receptor (hNpr1) antagonism - Pilot CMLD screen (AID 1347052; calls by dose curve;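 further: HEK293 cells with hNpr1 stimulated by hNppA peptide at 0.1 nM; cGMP level read as GloSensor luciferase luminescence after agonist stimulation; series mostly up to about 9.2 µM; on the % scale 0 is the no-effect control and ±100 the full control effect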).
A short description of experiment [4]: qHTS for Inhibitors of Plasmodium falciparum (CP250) proliferation (AID 504320).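 Further: plate controls were DMSO vehicle for no effect and 0.29 µM artemisinin control for full effect.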 In a few lines: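 Parasite growth measured as SYBR Green DNA fluorescence (ex 485, em 535 nm) after overnight lysis following 72 h culture at 37 °C, 0.3% parasitemia, 2.5% hematocrit. Values normalized against DMSO and 0.29 uM artemisinin controls, with plate-stack correction.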
A general note: Quantitative high-throughput screening tests each substance at several concentrations.

Experiment [5] addresses N-terminal Xaa-Pro-Lys N-methyltransferase 1 (Homo sapiens) (UniProt Q9BV86). In words: qHTS Assay for Inhibitors of N-terminal methyltransferase 1 (NTMT1): LOPAC validation of the NTMT1 SAHH-coupled ThioGlo3 Assay (AID 1347143).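 Further: SAH from peptide methylation measured as thiol fluorescence via SAHH coupling and ThioGlo3; potency means the concentration at half of the fitted maximal effect; nearly all actives have a fitted effect of over 70% in size.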 In a few lines: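 In this qHTS pilot against the LOPAC set, 125nM NTMT1 met compounds tested at multiple concentrations, and fluorescence was normalized to background.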

A number with no mark means an inactive call. Records with an inconclusive call do not appear. Calls of active or inactive are those of the source. Unless noted, the call rests on the fitted dose curve; in most records, active means well fitted curve in the direction sought with a large enough effect; inconclusive means small, poorly fitted or top-dose-only effect, or another doubt; inactive means no such curve, though single readings can be large; an effect the other way counts as inactive or inconclusive.

Atrial natriuretic peptide receptor 1 (Homo sapiens), sequence (P16066 whole entry, looked up): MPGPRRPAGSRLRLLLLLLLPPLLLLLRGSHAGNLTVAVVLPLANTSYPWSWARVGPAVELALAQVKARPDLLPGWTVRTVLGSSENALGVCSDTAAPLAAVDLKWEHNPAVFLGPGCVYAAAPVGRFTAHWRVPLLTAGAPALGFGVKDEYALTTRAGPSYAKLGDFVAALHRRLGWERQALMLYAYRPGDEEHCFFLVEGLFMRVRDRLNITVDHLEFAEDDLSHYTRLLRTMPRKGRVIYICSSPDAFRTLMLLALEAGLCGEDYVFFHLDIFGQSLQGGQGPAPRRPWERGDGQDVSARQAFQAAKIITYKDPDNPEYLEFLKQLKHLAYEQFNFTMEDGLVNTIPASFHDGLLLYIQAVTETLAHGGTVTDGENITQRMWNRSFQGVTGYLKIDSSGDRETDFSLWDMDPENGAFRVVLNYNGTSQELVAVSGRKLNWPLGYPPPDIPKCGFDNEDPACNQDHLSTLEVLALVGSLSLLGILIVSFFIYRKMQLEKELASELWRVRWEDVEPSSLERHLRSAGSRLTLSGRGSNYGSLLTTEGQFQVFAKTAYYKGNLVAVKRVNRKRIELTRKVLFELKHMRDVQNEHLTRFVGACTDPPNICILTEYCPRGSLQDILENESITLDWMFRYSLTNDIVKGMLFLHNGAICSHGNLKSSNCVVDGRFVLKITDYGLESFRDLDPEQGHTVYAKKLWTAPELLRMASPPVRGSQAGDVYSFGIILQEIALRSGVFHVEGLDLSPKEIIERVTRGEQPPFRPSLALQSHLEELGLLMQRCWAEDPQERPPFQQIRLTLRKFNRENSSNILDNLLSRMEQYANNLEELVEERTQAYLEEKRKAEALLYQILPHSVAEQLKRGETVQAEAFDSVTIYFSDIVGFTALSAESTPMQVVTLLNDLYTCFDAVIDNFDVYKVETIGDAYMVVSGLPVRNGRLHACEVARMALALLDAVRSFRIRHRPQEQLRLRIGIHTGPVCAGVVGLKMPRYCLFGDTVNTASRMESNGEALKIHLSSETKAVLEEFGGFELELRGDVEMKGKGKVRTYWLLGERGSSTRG
Cytochrome P450 3A4 (Homo sapiens), sequence (P08684 whole entry, looked up): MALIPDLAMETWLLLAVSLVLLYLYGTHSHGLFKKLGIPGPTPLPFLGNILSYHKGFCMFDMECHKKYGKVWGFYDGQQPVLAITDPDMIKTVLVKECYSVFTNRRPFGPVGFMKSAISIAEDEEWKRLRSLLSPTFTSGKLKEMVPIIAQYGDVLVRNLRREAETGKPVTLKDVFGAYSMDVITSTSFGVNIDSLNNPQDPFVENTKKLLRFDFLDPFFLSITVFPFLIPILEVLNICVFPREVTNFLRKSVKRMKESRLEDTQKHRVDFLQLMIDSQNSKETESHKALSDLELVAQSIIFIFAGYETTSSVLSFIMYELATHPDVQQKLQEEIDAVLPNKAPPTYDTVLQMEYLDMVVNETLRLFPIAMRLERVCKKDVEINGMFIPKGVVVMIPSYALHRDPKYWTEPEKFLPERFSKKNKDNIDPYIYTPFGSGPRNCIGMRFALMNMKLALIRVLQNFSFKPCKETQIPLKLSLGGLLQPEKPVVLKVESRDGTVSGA
N-terminal Xaa-Pro-Lys N-methyltransferase 1 (Homo sapiens), sequence (Q9BV86 whole entry, looked up): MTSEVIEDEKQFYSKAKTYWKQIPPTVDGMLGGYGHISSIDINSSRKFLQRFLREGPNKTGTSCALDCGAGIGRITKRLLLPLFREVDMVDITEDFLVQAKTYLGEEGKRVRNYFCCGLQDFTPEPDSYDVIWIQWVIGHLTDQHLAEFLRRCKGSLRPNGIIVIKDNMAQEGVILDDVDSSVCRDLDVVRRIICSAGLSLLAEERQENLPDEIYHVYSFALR

Turning to `CCCCCCC#Cc1cc(OC)c(OC)cc1C(N1CC(C)c2ccccc21)N1CC(C)c2ccccc21` (stereo unspecified), in experiment [1], the Potency is 3.16 µM (active). Besides, the activity change, positive = activation in experiment [2] is -88.3% [at 11.4 µM]. Also, in experiment [3], the Potency entry was “inactive”.
With `COC1=C[C@H](C(=O)NC2CCN(Cc3ccccc3)CC2)[C@H](C)[C@@H](c2ccccc2)CC1=O`, the Potency entry in experiment [4] and in experiment [3] was “inactive” in each case.
Regarding `CCOC(=O)CN1C(=O)[C@@]2(CC(C)=CC[C@@H](COc3ccccc3)O2)c2ccccc21`, the Potency entry in experiment [4] and in experiment [3] was “inactive” each time.
On to `CC=CC1=Cc2ccccc2C(C(C(=O)OC)C(=O)OC)N1C(=O)OC` (stereo unspecified), for which the Potency result in experiment [4] and in experiment [3] was “inactive” throughout.
As for `CCCNC(=O)OC[C@H]1O[C@H](CCON=Cc2ccc(C(=O)N3[C@H](C(=O)OC)CC[C@H](C)[C@@H]3c3ccc(C)cc3)cc2)C=C[C@H]1Oc1ccc(OC)cc1`, the Potency entry in experiment [4] and in experiment [3] was “inactive” throughout.
In the case of `C[C@@H]1[C@@H](c2ccccc2)c2cc3ccccc3nc2-c2nc3ccccc3cc2[C@H]1C(=O)N1CCCC1`, the Potency entry in experiment [4] and in experiment [3] was “inactive” in each case.
Regarding `COc1ccc([C@]23Cc4cc(C#N)ccc4[C@H](O2)c2c(cc(C)n(-c4ccccc4)c2=O)O3)cc1`, the Potency entry in experiment [4] and in experiment [3] was “inactive” each time.
In the case of `CSc1nc(N)c2ncn([C@@H]3O[C@H](COP(=O)(O)OP(=O)(O)OP(=O)(O)O)C(O)[C@H]3O)c2n1` (stereo partly specified), the Potency in experiment [5] is 50.1 µM (active).

The values are drawn from PubChem BioAssay (NCATS).
